High-throughput results deposited in PubChem by National Center for Advancing Translational Sciences (NCATS).
A selection: hits, their analogues and other compounds. The true share with any hit is near 12%.
NS1 function inh: blocks influenza NS1 protein function | Potency, µM (series often up to 46.1 µM) | 270,000 compounds, 0.4% hits | AID 2326; calls by dose curve; further: actives are rising curves; nearly all actives have a fitted effect of over 50% in size
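OD600 was taken as the measure of yeast growth restored by compound in an NS1-expressing S. cerevisiae strain. Cells had been washed out of glucose medium and diluted 1:100 into galactose -URA medium, pH 6.0.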
SARS PLpro yeast: SARS-CoV PLP inhibition in yeast; S. cerevisiae expressing SARS-CoV PLpro, growth rescue; Potency, µM (series often up to 32.9 µM), hits mostly activators; 330,000 compounds, 0.19% hits; calls by dose curve; further: nearly all actives have a fitted effect of over 55% in size
Pf growth 48h: inhibits P. falciparum growth in the first generation, 48 h | P. falciparum luciferase growth in erythrocytes, 48 h | Potency, µM (titrated, usually from 28.7 µM), most hits filed as inhibitors | 310,000 compounds, 5.9% hits | AID 504832
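A one-generation exposure of luciferase-tagged malaria parasites in RPMI 1640/Albumax erythrocyte culture, 37 C and 5% CO2. Inhibition is inferred from decreased luminescence after adding detection reagent.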
AMA1 RON2 block: disrupts binding of P. falciparum AMA1 to RON2. AlphaScreen AMA1-biotinylated RON2 peptide binding. Potency, µM (doses to about 58.2 µM), most hits filed as inhibitors. 360,000 compounds, 0.2% hits. AID 720542; further: nearly all actives have a fitted effect of over 45% in size
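AMA1 (3D7) with his tag at 25 nM final met compounds first, then biotinylated RON2 peptide at 25 nM; detection used donor plus acceptor beads, 10 µg/mL apiece, read by AlphaScreen after 30 min at room temperature.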
Pf growth 96h: inhibits malaria parasite growth, 96 h; 320,000 compounds, 6.9% hits; Potency, µM (highest dose often 28.7 µM), actives largely listed as inhibitors; P. falciparum luciferase reporter growth, 96 h
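Two parasite generations (96 h, 37 C, 5% CO2) of compound exposure in infected erythrocytes (0.05% parasitemia, 2% hematocrit). Luciferase-reporter P. falciparum; decreased luminescence indicates inhibited growth, aimed at apicoplast-acting delayed death.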
HCV inhibitor: inhibitors of hepatitis C virus infection | Potency, µM (titrated, usually from 41.8 µM), hits mostly inhibitors | Huh7.5.1 HCVcc-Cre infection, luciferase reporter, 44 h | AID 651820 | 340,000 compounds, 3.4% hits
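Cells (1,000/well) were plated 4 h before compound, then infected with HCVcc-Cre virus (~0.5 moi). After 44 h further culture, infection was read as luciferase luminescence following a 15 min substrate incubation at room temperature.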
Numbers stand for hits; – = inactive; ? = inconclusive; · = no result given; [ ] = remark or other dose. Unless noted, the call rests on the fitted dose curve; in most records, active means well fitted curve in the direction sought with a large enough effect; inconclusive means small, poorly fitted or top-dose-only effect, or another doubt; inactive means no such curve, though single readings can be large; an effect the other way counts as inactive or inconclusive.

SMILES | NS1 function inh | SARS PLpro yeast | Pf growth 48h | AMA1 RON2 block | Pf growth 96h | HCV inhibitor
Nc1ccc(-c2nc3ccc(N)cc3[nH]2)cc1 | · | – | – | ? | ? | –
COc1ccc(N2CCN(c3nc4c(c(=O)n(C)c(=O)n4C)n3Cc3ccccc3)CC2)cc1 | – | – | ? | – | · | 11µM
COc1ccc(-c2cccc(NC(=O)c3cccs3)c2)nn1 | · | – | 9.3µM | – | 7.4µM | 3.5µM
Cc1nn2c(-c3cccc(NC(=O)c4ccco4)c3)nnc2c2ccccc12 | – | – | 9.3µM | – | – | ?
CCOC(=O)c1c(CSc2cccs2)n(C)c2cc(Br)c(O)c(CN(C)C)c12 | – | – | 13µM | – | – | ?
COc1ccccc1NC(=O)COc1ccc(C(=O)NCC2CCCO2)cc1OC (configuration not stated) | · | – | · | – | · | –
CC(=O)Oc1cc2c(cc1Cl)C(c1cccs1)CC1(CC(C)(C)NC(=S)N1)O2 (configuration not stated) | – | – | ? | – | ? | ?
COc1ccccc1OCC(=O)NNc1c2ccccc2nc2ccccc12 | – | – | 4.15µM | – | – | 0.562µM
CCCCSCCCNC(=O)CS(=O)Cc1nc(-c2cccc(C)c2)oc1C (configuration not stated) | – | – | – | – | ? | –
Cc1ccc(S(=O)(=O)N2CCN(C(=O)c3ccc(-n4cncn4)c([N+](=O)[O-])c3)CC2)c(C)c1 | · | · | · | – | · | ·
NC(N)=N/N=C/c1ccccc1Cl | – | – | 12µM | – | 10µM | –
O=C(Nc1cccnc1)c1ccc2ccccc2c1O | – | – | – | – | 0.47µM | –
CCc1ccc(CN2CCC(n3nccc3NC(=O)c3ccc4c(c3)OCO4)CC2)cc1 | – | – | ? | – | ? | ?
CCCNc1ncnc2nc[nH]c12 | – | – | – | – | – | –
Cc1ccc(C(=O)N/C(=C\c2ccc(-c3ccc(Br)cc3)o2)C(=O)NCCCN(C)C)cc1 | · | – | ? | – | ? | 2µM
CCOC(=O)CCCCC(=O)c1[nH]c(=O)[nH]c1CSCCO | – | – | ? | 7.5µM | · | –
CCCCCC(=O)NC(NC(=S)N1CCOCC1)C(Cl)(Cl)Cl (configuration not stated) | – | ? | 8.28µM | – | – | –
Cc1ccc(S(=O)(=O)N2CCN(S(=O)(=O)N3CCCCC3)CC2)c(C)c1 | – | – | – | – | – | ?
COc1ccc(C2=NN(C(=O)c3ccccc3)C(c3cccc([N+](=O)[O-])c3)C2)cc1 (configuration not stated) | – | – | ? | ? | ? | ?
Cc1ccc2[nH]c3c(N4CCCCCC4)ncnc3c2c1 | – | – | 2.62µM | · | ? | 3.16µM
C/C=C/C(=O)N[C@@H]1c2ccccc2CC[C@@H]1OCc1ccccc1 | · | – | · | – | · | –[8.37 µM]
COc1ccc(N2CCN(C(=O)c3cc4c(s3)-c3ccccc3S(=O)(=O)C4)CC2)cc1 | – | – | – | – | ? | 10µM
CCOC(=O)C1CCN(C(=O)C(C)c2ccc([N+](=O)[O-])cc2)CC1 (configuration not stated) | · | – | – | – | –[5.75 µM] | –
Cc1cccc(COc2coc(CN3CCN(C(=O)c4ccco4)CC3)cc2=O)c1 | · | – | ? | – | 11.7µM | –
O=C(Nc1ccc(S(=O)(=O)Nc2ncccn2)cc1)c1ccc2ncsc2c1 | ? | – | ? | ? | ? | –
SMILES | NS1 function inh | SARS PLpro yeast | Pf growth 48h | AMA1 RON2 block | Pf growth 96h | HCV inhibitor
COc1ccc(CNC(=O)c2sc3nc4c(c(C(F)(F)F)c3c2N)CCC4)cc1 | – | – | – | · | ? | –
O=C(O)c1[nH]c2ccccc2c1C(c1cc(Br)ccc1O)c1c(C(=O)O)[nH]c2ccccc12 | – | – | ? | – | ? | –
COCC1CCN(C(=O)c2ccc(OC)c(OC3CCN(C(C)C)CC3)c2)CC1 | – | – | – | – | 3.29µM | ·
CC(C)CCOP(=O)(c1ccc(N(C)C)cc1)C(O)c1ccc(Cl)cc1Cl (configuration not stated) | – | – | 9.3µM | – | 9.3µM | –
CN1CCc2c(sc3c2c(=O)n(-c2ccccc2)c2nnc(SCc4ccccc4)n32)C1 | – | – | 6.6µM | – | · | ?
O=C(O)c1cccc(C[C@H](Br)C(=O)O)c1 | – | · | · | · | · | ·
CCc1cc(C(=O)Nc2cc(S(=O)(=O)N(CC)CC)ccc2N2CCOCC2)sc1C | · | – | ? | – | 9.3µM | ?
CNCCCC1Sc2ccccc2Oc2ccccc21 (configuration not stated) | – | – | ? | – | 9.3µM | ?
NNC(=O)CS(=O)(=O)Nc1ncccn1 | – | · | · | · | · | ·
Cc1ccc(S(=O)(=O)N2CCN(C(=O)CNC(=O)c3ccc(Br)o3)CC2)cc1 | · | – | – | – | ? | –
O=C1NC(=S)S/C1=C\C=C\c1ccc([N+](=O)[O-])o1 | – | – | 0.294µM | – | 0.294µM | ?
O=S(=O)(c1ccc(Br)cc1)c1nc(-c2ccco2)oc1NCC1CCCO1 (configuration not stated) | · | – | – | – | – | –
COc1ccc(CNS(=O)(=O)c2cc3c4c(c2)C(C)C(=O)N4CCC3)cc1 (configuration not stated) | – | – | – | – | – | –
O=C(CNS(=O)(=O)c1ccccc1)NCC(=O)OCc1ccc(Cl)cc1 | – | – | – | – | – | –
CC1=C(C(=O)N2CCCCCC2)CC(CC(=O)NC2CCCC2)C(=O)N1Cc1ccc(C(C)(C)C)cc1 (configuration not stated) | · | · | · | – | · | ·
O=C1CNC(=S)N1Cc1ccc(F)cc1 | – | – | – | – | – | –
N=c1c2c(n(Cc3ccc(Cl)c(Cl)c3)c3c1CCC3)CCCC2 | – | – | 0.15µM | – | – | ?
CC(=O)c1ccc(NC(=S)Nc2cccc3cnccc23)cc1 | – | – | 1.9µM | – | 2.6µM | –
Cc1ccsc1C1Nc2ccc3ncccc3c2C2=C1C(=O)CCC2 (configuration not stated) | – | – | 10.4µM | – | 4.65µM | –
COc1ccc(-c2coc3c(CN4CCCCC4)c(O)c(CN4CCCCC4)c(O)c3c2=O)cc1 | ? | – | 5.86µM | · | – | –
CC1CCN(Cc2cc(=O)oc3ccc(C(C)C)cc23)CC1 | – | – | 3.3µM | – | 1.9µM | ?
CO[C@H]1C=CO[C@@]2(C)Oc3c(C)c(O)c4c(O)c(c(C=NN5CCN(C)CC5)c(O)c4c3C2=O)NC(=O)C(C)=CC=C[C@H](C)[C@H](O)[C@@H](C)[C@@H](O)[C@@H](C)[C@H](OC(C)=O)[C@@H]1C | – | – | 1.2µM | ? | 1.2µM | –[8.37 µM]
CC(C)Cc1nc2oc3c(NCCCN4CCOCC4)ncnc3c2c2c1CCC2 | – | – | ? | – | ? | 10µM
Cc1c(C(=O)OCC(C)C)[nH]c2c1C(=O)CC(c1ccco1)C2 (configuration not stated) | – | – | 11.7µM | – | – | ?
Cc1c(C(=O)OC2CCCC2)[nH]c2c1C(=O)CC(c1ccco1)C2 (configuration not stated) | – | – | 7.38µM | – | ? | ?
COc1cc(/C=N/Nc2nc(=O)[nH]nc2C)cc([N+](=O)[O-])c1O | – | – | 1.2µM | – | 0.66µM | –
CC1CN(c2nc3c(c(=O)n(Cc4ccc(Cl)cc4)c(=O)n3C)n2C)CC(C)O1 (configuration not stated) | – | – | 5.9µM | – | 2.3µM | –
